Rows were chosen to be rich in hits. Some 21% of all compounds tested hit in one or more screens of this group.
Shiga toxin inh: inhibitors of Shiga toxin in Vero cells; 290,000 tested, 9.2% active; Vero cells, Shiga toxin protein synthesis inhibition reporter; inhibition, % at 38.7 µM; AID 2315; in the data active = inhibition mostly above about 28%, no sharp cut-off; inactive = mostly below about 43%
SARS PLpro yeast: inhibitors of SARS-CoV papain-like protease in yeast | AID 485353 | 330,000 tested, 0.19% active | Potency, µM (top dose mostly 32.9 µM), hits mostly activators | S. cerevisiae expressing SARS-CoV PLpro, growth rescue; note: nearly all actives have a fitted effect of over 55% in size
NS1 inh: blocks influenza NS1 protein function; Potency, µM (highest dose often 46.1 µM); 270,000 tested, 0.4% active; note: actives are rising curves; nearly all actives have a fitted effect of over 50% in size
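A cell-based growth assay was used: compounds that relieve NS1-induced slow growth of budding yeast raise OD600. Assay medium was yeast nitrogen base with ammonium sulphate and -URA supplement, pH 6.0, with 2% galactose.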
Cycloheximide cs: counter-screen hit for Shiga toxin inhibitors, cycloheximide | cell reporter, cycloheximide protein synthesis inhibition counterscreen | max response, % | 300,000 tested, 12% active; in the data active = max response mostly above about 13%, no sharp cut-off; inactive = mostly below about 14%; note: read at 38.3 µM for the half of the compounds with a filed dose
Pf growth 48h: inhibits P. falciparum growth in the first generation, 48 h; Potency, µM (top dose mostly 28.7 µM), usual class: inhibitors; AID 504832; P. falciparum luciferase growth in erythrocytes, 48 h; 310,000 tested, 5.9% active; active = well fitted inhibition curve with a large enough effect; inconclusive = small, poorly fitted or top-dose-only effect, or another doubt; inactive = no such curve, though single readings can be large or run the other way
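A one-generation exposure of luciferase-tagged malaria parasites in RPMI 1640/Albumax erythrocyte culture, 37 C and 5% CO2. Inhibition is inferred from decreased luminescence after adding detection reagent.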
Pf growth 96h: P. falciparum growth inhibition at 96 hour, primary screen for plastid delayed-death inhibitors; 320,000 tested, 6.9% active; P. falciparum luciferase reporter growth, 96 h; Potency, µM (top dose mostly 28.7 µM), usual class: inhibitors; active = well fitted inhibition curve with a large enough effect; inconclusive = small, poorly fitted or top-dose-only effect, or another doubt; inactive = no such curve, though single readings can be large or run the other way
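Cell-based qHTS: luciferase-tagged P. falciparum in erythrocytes (2% hematocrit, 0.05% parasitemia final) incubated with compounds for 96 hours, 37 C, 5% CO2; luciferase detection reagent then added and luminescence measured.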
Numbers stand for hits; - = inactive; ? = inconclusive; . = no result shown; ! = a repeat was not active; [ ] = remark or other dose. Unless noted, calls come from the whole dose curve.

SMILES	Shiga toxin inh	SARS PLpro yeast	NS1 inh	Cycloheximide cs	Pf growth 48h	Pf growth 96h
Nc1c(-c2ccc(Cl)cc2)cnn1-c1cc(C(F)(F)F)cc(C(F)(F)F)c1	-	-	-	-	-	-
CCOc1ccc(OCC(=O)Nc2ccc(OC)cc2[N+](=O)[O-])cc1	-	-	-	-	-	-
CCOc1ccc2nc3c(cc2c1)CN(CCOC)C(=NC)S3	-	-	-	-	?	2.1µM
Cc1cnn(-c2cc(N/N=C/c3ccccc3F)ncn2)c1	-	-	-	-	-	13µM
Oc1ccc(Cl)cc1CN1CCN(Cc2ccccc2)CC1	-	-	-	-	1.47µM	.
Cc1nc(C)c(-c2ccc(SCc3ccccc3C)nn2)s1	33.7	-	-	44.7	-	-
Cn1c(=O)c2c(nc(CN3CCN(c4ccccc4)CC3)n2Cc2ccccc2F)n(C)c1=O	-	-	-	-	-	.
O=C(NCCCN1CCOCC1)c1cc(-c2ccccc2)nc2ccccc12	.	-	.	.	?	-
O=C(O)c1cn(-c2ccc(F)cc2)c(=O)c2ccccc12	-	-	-	-	-	-
CC(=O)c1ccc(S(=O)(=O)Nc2ccc(C(=O)N3CCC3)cc2)cc1	.	-	.	.	-	-
Nc1nc2c(c(=O)[nH]1)N(C=O)[C@H](CNc1ccc(C(=O)N[C@@H](CCC(=O)O)C(=O)O)cc1)CN2	.	.	.	.	-	-
O=C(CCc1c[nH]c2ccccc12)OCc1ccc(Br)cc1	-	-	-	-	-	?
CCOc1cccc(C(=O)Nc2cccc(-c3nc4ncccc4o3)c2C)c1	-	-	-	-	-	-
OCC(O)/C=N/Nc1nc(Nc2ccccc2)nc(Nc2ccccc2)n1 (configuration not stated)	-	-	-	-	.	-
O=C(NCCc1ccccn1)c1cc2ccccc2o1	84	-	-	49	-	-
CCOc1ccccc1-c1nnc(SCC(=O)NC2(C#N)CCCC2)o1	.	-	.	.	?	9.28µM
COCCNC(=O)C(=O)c1cc(C)n(-c2ccc([N+](=O)[O-])cc2)c1C	-	-	-	-	?	-
C=CCNc1nc(-c2ccc(O)c(C(N)=O)c2)cs1	-	-	-	22.0	-	-
CCC(Oc1ccc2c(c1)C(=O)CC(C)(C)O2)C(=O)NCCN1CCCCCC1 (configuration not stated)	-	-	-	-	-	?
O=C(Nc1c(-c2ccccc2)nc2ncccn12)c1cc2ccccc2oc1=O	-	-	?	36	-	-
O=C(N/N=C/c1ccc[nH]1)c1ccc(Cl)cc1	39	-	-	34	-	-
Cc1nc2ccccc2c(=O)n1-c1ccccc1C(F)(F)F	-	-	-	-	?	?
CC(=O)c1cccc(Nc2nc(-c3cccnc3)cs2)c1	58.2	-	-	50.6	-	?
CN1CCN(c2ccc(NC(=O)c3ccc4ccccc4c3)cc2)CC1	85.4	-	-	30.8	-	-
Cc1ccc(NC(=O)CN(C)C(=O)c2cccnc2Nc2cccc(C(F)(F)F)c2)cc1	-	-	-	-	?	9.28µM
SMILES	Shiga toxin inh	SARS PLpro yeast	NS1 inh	Cycloheximide cs	Pf growth 48h	Pf growth 96h
Cc1ccc(CNC(=O)Nc2ccccc2)n1C	-	-	-	17	-	-
Cc1ccc(CNC(=O)c2csc3c2CCCCC3)cc1	-	-	-	-	-	?
Cn1c(=O)c2c(O)c(C=Nc3ccc(F)cc3)c(=O)n(C)c2n(C)c1=O	-	-	-	-	-	-
COc1ccc(C(=O)NC(=S)NC(C)(C)C)cc1Br	71.1	?	-	20.7	?	5.22µM
O=C(CN1C2=NCCN2c2ccccc21)c1ccc(Br)s1	-	-	-	-	-	?
O=C(NNC(=O)c1ccc(Br)s1)NC1CCCCC1	-	-	-	-	-	-
CCOC(=O)c1c(C)[nH]c(C(=O)COC(=O)Cn2cc(C(F)(F)F)ccc2=O)c1C	.	-	.	.	-	-
O=C(NNC(=O)C1[C@H]2CCCC[C@@H]12)NC1CCCCC1 (some centres not stated)	-	-	-	-	-	-
CC1(c2ccccc2)CC(c2ccccc2)=Nc2nonc2N1 (configuration not stated)	-	-	-	-	1.5µM	?
Cc1ccc(NC(=O)c2sccc2C)cc1S(=O)(=O)N(C)C	-	-	-	28	-	-
O=C1CCCC/C1=C/Nc1ccc(S(=O)(=O)Nc2ncccn2)cc1	-	-	-	-	-	-
O=C(COc1ccc(Br)cc1CNC1CCCC1)Nc1ccccc1	-	-	-	-	13.1µM	-
COc1cc(C)c(NC(=O)COc2cccc3c2OC(C)(C)C3)cc1OC	.	-	.	.	-	?
O=C(Nc1cccc(NC(=O)c2ccccc2)n1)c1ccccc1	.	-	-	-	-	?
CCOc1ccc(C(=O)NCC2CCN(CC3CCCCC3)CC2)cc1	-	-	-	-	-	5.86µM
O=C(O)C/C=C(/NC(=O)OCc1ccccc1)C(=O)OCc1ccccc1	-	-	.	-	-	-
CN1CCN(S(=O)(=O)c2ccc(Cl)cc2)CC1	.	-	-	-	-	1.85µM
CCOC(=O)c1cnc2c(-c3ccccc3)cnn2c1C	91.2	-	-	39.1	-	-
Cc1ccc(C(=O)/C=C/Nc2cccc(O)c2)cc1	-	-	-[9.22 µM]	9.7	-	-
CNC(=S)N/N=C/c1ccc2c(c1)OCCO2	73	-	?	36	-	-
CCn1cc(CN2CCC(n3nccc3NC(=O)CCCc3ccccc3)CC2)cn1	-	-	-	-	?	-
c1csc(-c2noc(CN3CCN4CCCC4C3)n2)c1 (configuration not stated)	47	-	-	21	-	?
CCCCOC(=O)n1c(=S)oc2cc(Cl)ccc21	101	-	-	24	-	-
C=CCn1c(SCC(=O)Nc2cccc3ccccc23)nc(O)c(CC)c1=O	-	-	-	-	.	9.3µM
NNc1nc(-c2ccccc2)nc2sc3c(c12)CCCC3	108.6	-	-	62.0	?	?
O=C(COC(=O)c1cccnc1Cl)c1ccc(Cl)cc1Cl	-	-	-	-	-	?
